# The entries come from a sample that favours the strongest signals as a whole.
# Legend:
# Test in all cases: glycan array binding signal (z-score within array); higher = stronger binding
# Conditions in all cases: glycan notation: IUPAC condensed, linker removed
# [1] = target: Fuc(a1-2)Gal(b1-3)GalNAc(b1-4)[Neu5Ac(a2-3)]Gal(b1-4)Glc
# Method in brief: (§1)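 Glycan array data came from 3228 arrays in the Consortium for Functional Glycomics database, and only arrays with an available protein sequence were kept. Glycan names were put into IUPAC-condensed notation, and columns mapping to the same glycan were averaged. The binding signal is a within-array Z-score, averaged across arrays of one protein sequence run at different concentrations or buffers and across linkers. A negative Z-score can be read as non-binding.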
# Fuc(a1-2)Gal(b1-3)GlcNAc = target: Fuc(a1-2)Gal(b1-3)GlcNAc
# Method in brief: as §1
# [2] = target: Fuc(a1-2)Gal(b1-3)GlcNAc(b1-2)Man(a1-3)[Fuc(a1-2)Gal(b1-3)GlcNAc(b1-2)Man(a1-6)]Man(b1-4)GlcNAc(b1-4)GlcNAc
# Method in brief: as §1
# [3] = target: Fuc(a1-2)Gal(b1-4)GlcNAc(b1-3)Gal(b1-4)GlcNAc
# Method in brief: as §1
# [4] = target: Fuc(a1-2)Gal(b1-4)GlcNAc(b1-3)Gal(b1-4)GlcNAc(b1-2)Man(a1-3)[Fuc(a1-2)Gal(b1-4)GlcNAc(b1-3)Gal(b1-4)GlcNAc(b1-2)Man(a1-6)]Man(b1-4)GlcNAc(b1-4)GlcNAc
# Method in brief: as §1
# [5] = target: Fuc(a1-2)Gal(b1-4)[Fuc(a1-3)]GlcNAc(b1-3)GalNAc
# Method in brief: as §1
# [6] = target: Fuc(a1-2)Gal6S(b1-4)Glc6S
# Method in brief: as §1
# [7] = target: Fuc(a1-2)[Gal(a1-3)]Gal(b1-4)GlcNAc(b1-2)Man(a1-3)[Fuc(a1-2)[Gal(a1-3)]Gal(b1-4)GlcNAc(b1-2)Man(a1-6)]Man(b1-4)GlcNAc(b1-4)GlcNAc
# Method in brief: as §1
# [8] = target: Fuc(a1-2)[Gal(a1-4)]Gal(b1-4)GlcNAc
# Method in brief: as §1
# [9] = target: Gal(a1-3)Gal(b1-3)[Fuc(a1-4)]GlcNAc(b1-2)Man(a1-3)[Gal(a1-3)Gal(b1-3)[Fuc(a1-4)]GlcNAc(b1-2)Man(a1-6)]Man(b1-4)GlcNAc(b1-4)GlcNAc
# Method in brief: as §1
# Gal(a1-3)Gal(b1-4)Glc = target: Gal(a1-3)Gal(b1-4)Glc
# Method in brief: as §1
# [10] = target: Gal(a1-3)Gal(b1-4)[Fuc(a1-3)]GlcNAc
# Method in brief: as §1
# Gal(a1-3)GalNAc = target: Gal(a1-3)GalNAc
# Method in brief: as §1
# [11] = target: Gal(a1-4)Gal(b1-3)GlcNAc(b1-2)Man(a1-3)[Gal(a1-4)Gal(b1-3)GlcNAc(b1-2)Man(a1-6)]Man(b1-4)GlcNAc(b1-4)GlcNAc
# Method in brief: as §1
# [12] = target: Gal(a1-4)Gal(b1-4)GlcNAc(b1-2)Man(a1-3)[Gal(a1-4)Gal(b1-4)GlcNAc(b1-2)Man(a1-6)]Man(b1-4)GlcNAc(b1-4)GlcNAc
# Method in brief: as §1
# [13] = target: Gal(a1-4)Gal(b1-4)GlcNAc(b1-3)Gal(b1-4)Glc
# Method in brief: as §1
# Gal(b1-3)GlcNAc = target: Gal(b1-3)GlcNAc
# Method in brief: as §1
# [14] = target: Gal(b1-3)GlcNAc(b1-3)Gal(b1-4)GlcNAc(b1-3)Gal(b1-4)GlcNAc(b1-2)[Gal(b1-3)GlcNAc(b1-3)Gal(b1-4)GlcNAc(b1-3)Gal(b1-4)GlcNAc(b1-6)]Man(a1-6)[Gal(b1-3)GlcNAc(b1-3)Gal(b1-4)GlcNAc(b1-3)Gal(b1-4)GlcNAc(b1-2)Man(a1-3)]Man(b1-4)GlcNAc(b1-4)[Fuc(a1-6)]GlcNAc
# Method in brief: as §1
# [15] = target: Gal(b1-3)GlcNAc(b1-3)GalNAc
# Method in brief: as §1
# [16] = target: Gal(b1-3)[Fuc(a1-4)]GlcNAc(b1-6)GalNAc
# Method in brief: as §1
# [17] = target: Gal(b1-4)GlcNAc(b1-3)Gal(b1-4)GlcNAc(b1-3)Gal(b1-4)GlcNAc(b1-2)[Gal(b1-4)GlcNAc(b1-3)Gal(b1-4)GlcNAc(b1-3)Gal(b1-4)GlcNAc(b1-6)]Man(a1-6)[Gal(b1-4)GlcNAc(b1-3)Gal(b1-4)GlcNAc(b1-3)Gal(b1-4)GlcNAc(b1-2)Man(a1-3)]Man(b1-4)GlcNAc(b1-4)[Fuc(a1-6)]GlcNAc
# Method in brief: as §1
# [18] = target: Gal(b1-4)GlcNAc(b1-3)Gal(b1-4)GlcNAc(b1-3)Gal(b1-4)GlcNAc(b1-3)Gal(b1-4)GlcNAc(b1-2)[Gal(b1-4)GlcNAc(b1-3)Gal(b1-4)GlcNAc(b1-3)Gal(b1-4)GlcNAc(b1-3)Gal(b1-4)GlcNAc(b1-6)]Man(a1-6)[Gal(b1-4)GlcNAc(b1-3)Gal(b1-4)GlcNAc(b1-3)Gal(b1-4)GlcNAc(b1-3)Gal(b1-4)GlcNAc(b1-2)Man(a1-3)]Man(b1-4)GlcNAc(b1-4)[Fuc(a1-6)]GlcNAc
# Method in brief: as §1
# [19] = target: Gal(b1-4)GlcNAc(b1-3)Gal(b1-4)GlcNAc(b1-3)Gal(b1-4)GlcNAc(b1-3)Gal(b1-4)GlcNAc(b1-3)Gal(b1-4)GlcNAc(b1-2)Man(a1-3)[Gal(b1-4)GlcNAc(b1-3)Gal(b1-4)GlcNAc(b1-3)Gal(b1-4)GlcNAc(b1-3)Gal(b1-4)GlcNAc(b1-3)Gal(b1-4)GlcNAc(b1-2)Man(a1-6)]Man(b1-4)GlcNAc(b1-4)[Fuc(a1-6)]GlcNAc
# Method in brief: as §1
binder,measurement,setting,value
PX9961U-pdi-543-24-543 (Parabacteroides distasonis) (protein) EEPVGEFLPGQVESEENIEGIVTGAYAVLDGYYASDAINSGCSNWQFGDVVSDDAYKGGGGTGDQNQIHLMEIFNANPTGIDFEARWAALYEGIKRCNQAIRLLNGSEVKNKEQRLAEMRFLRGHYYFNLKIIYNQIPWIDETLVDPNEYNKKSNIEFSSDQLWEKILEEFSAAYKVLPESQADYGRPTKMAARAYMAKVYLYQSKWKECLEACDEVIQSGKYELFPDFRNVFLPENDNCSEIIFAIQLSINDGSPNNENGSYGDRLLPPGGPYPVYGFLRPTQNLVNAYKTDVKGLPYNDGKDVSENDYVDVRLDHTLARPNIPFMDVQLYDWTPREASVYGPYSPKKRLVSLNSTYYSPIWPYVNALNFYVIRYADLLLWRAEAAIETGDLETGRKYINMIRERAKNTQHVKTMDQSQDAANYKVGVYDEPFKSKNEAVQALRMERRLEMAHEGIRFFDLVRWGVADEVINAYIAKEKVFRSHLQNAHFVKGKHEYFPIPQSMIDICGTEVMKQNPGY,glycan array binding signal (z-score),[1],-0.337
same,glycan array binding signal (z-score),Fuc(a1-2)Gal(b1-3)GlcNAc,-0.324
same,glycan array binding signal (z-score),[2],7.29
same,glycan array binding signal (z-score),[3],-0.463
same,glycan array binding signal (z-score),[4],-0.241
same,glycan array binding signal (z-score),[5],3.47
same,glycan array binding signal (z-score),[6],-0.226
same,glycan array binding signal (z-score),[7],8.53
same,glycan array binding signal (z-score),[8],-0.379
same,glycan array binding signal (z-score),[9],4.38
same,glycan array binding signal (z-score),Gal(a1-3)Gal(b1-4)Glc,-0.175
same,glycan array binding signal (z-score),[10],0.287
same,glycan array binding signal (z-score),Gal(a1-3)GalNAc,-0.348
same,glycan array binding signal (z-score),[11],-0.428
same,glycan array binding signal (z-score),[12],2.13
same,glycan array binding signal (z-score),[13],-0.389
same,glycan array binding signal (z-score),Gal(b1-3)GlcNAc,-0.43
same,glycan array binding signal (z-score),[14],4.42
same,glycan array binding signal (z-score),[15],-0.385
same,glycan array binding signal (z-score),[16],3.44
same,glycan array binding signal (z-score),[17],6.31
same,glycan array binding signal (z-score),[18],3.38
same,glycan array binding signal (z-score),[19],7.11

# From the supplement of paper PMC8728848
